Assay results published in PubChem BioAssay (EPA / NIEHS).
Active and inactive are the calls of the source. The calls were made as follows: active = hit-call score of the fitted dose curve at least 0.9, where 1 is the maximum; inactive = score below 0.9.

What follows are compounds tested on Matrix Metallopeptidase 1 (MMP1), MMP1 (gene 4312) (assay: BSK_BF4T_MMP1: BioMAP Diversity Plus: BF4T Assay for Matrix Metallopeptidase 1 (MMP1) Biomarker Activity (AID 2284270)). Conditions: primary human bronchial epithelial cells with fibroblasts.
Method: BSK_BF4T is a cell-based, multiplexed-readout assay that uses bronchial epithelial cells and dermal fibroblasts, a human vascular primary cell, with measurements taken at 24 hours after chemical dosing in a microplate: 96-well plate.BSK_BF4T_MMP1 is an assay component measured in the BSK_BF4T assay. It measures MMP-1 antibody related to regulation of gene expression using ELISA technology.Data from the assay component BSK_BF4T_MMP1 was analyzed at the endpoint, BSK_BF4T_MMP1, in the positive analysis fitting direction relative to DMSO as the negative control and baseline of activity. Using a type of binding reporter, gain or loss-of-signal activity can be used to understand protein changes. To generalize the intended target to other relatable targets, this assay endpoint is annotated to the 'protease' intended target family, where the subfamily is 'matrix metalloproteinase'.
The levels of cell surface (or secreted, indicated by the prefix "s") biomarker endpoints were measured by ELISA. Overt cytotoxicity to cells in confluent adherent cultures (all systems other than the BT system) was assessed by measuring total protein levels using sulforhodamine B (SRB) staining in parallel cultures at the time of biomarker measurements, indicated as SRB endpoints. For proliferation assays for adherent cell types, individual cell types are cultured at sub-confluence and relative cell numbers quantified by SRB staining at time points optimized for each system (48 h: 3C and CASM3C systems; 72 h: BT and HDF3CGF systems; 96 h: SAg system). SRB was performed by staining cells with 0.1% SRB after fixation with 10% TCA and reading wells at 560 nm.Viability and proliferation of PBMC (T cells) was quantified by Alamar Blue reduction for the SAg and BT systems. For PBMC viability (referred to as PBMC Cytotoxicity within the assay endpoint names), cells were plated (75,000/well in a 96-well plate) and then chemical samples added for 1 h before addition of activators, SEB and TSST-1 (20 ng/mL final concentration each). Cells were incubated for 90 h. Then, Alamar Blue (20 uL/well) (Invitrogen, Cat DAL1100) was added for 6 h, and the plates were read with a fluorescence microplate reader at 546/580 nm (excitation/emission). For PBMC proliferation, cells were plated and activated as above but incubated for only 16 h prior to addition of Alamar Blue. Plates were read after 6 h.
`O=C(O)C(F)(F)OC(F)(F)C(F)(F)OC(F)(F)F` was tested, and the outcome was “inactive”. `FC(F)(F)C(F)(C(F)(F)F)C(F)(F)C(F)(F)CC1CO1` (centres undefined) was tested, and the outcome was “inactive”. In the case of `COC(=O)C(F)(F)C(F)(F)OC(F)(C(F)(F)F)C(F)(F)OC(F)=C(F)F` (centres undefined), the outcome is reported as “inactive”. In the case of `O=S(=O)(F)C(F)(F)C(F)(F)C(F)(F)C(F)(F)C(F)(F)C(F)(F)C(F)(F)C(F)(F)F`, the outcome is reported as “inactive”. With `CC(O)C(F)(F)C(F)(F)F` (centres undefined) the outcome was “inactive”. With `OCC(F)(F)OC(F)(F)C(F)(F)OC(F)(F)CO` the outcome was “inactive”. With `O=C(O)C(F)(F)C(F)(F)C(=O)O` the outcome was “inactive”. With `NC(=O)C(F)(F)C(F)(F)F` the outcome was “inactive”. In the case of `O=C(O)C(F)(OC(F)(F)C(F)(F)C(F)(F)F)C(F)(F)F` (centres undefined), the outcome is reported as “inactive”. `O=C(O)C=CC(F)(C(F)(F)F)C(F)(F)F` was tested, and the outcome was “inactive”. In the case of `O=C(O)C(F)(F)OC(F)(F)C(F)(F)OC(F)(F)C(=O)O`, the outcome is reported as “inactive”. In the case of `C=CC(=O)OCC(F)(F)C(F)F`, the outcome is reported as “inactive”. In the case of `OCC(F)(F)OC(F)(F)C(F)(F)OC(F)(F)C(F)(F)OC(F)(F)CO`, the outcome is reported as “inactive”. For `OCC(F)(F)OC(F)(F)C(F)(F)OC(F)(F)C(F)(F)OC(F)(F)F`, the outcome was “inactive”.
